The source made the active and inactive calls. How the source made its calls: active means hit-call score of the fitted dose curve at least 0.9, where 1 is the maximum; inactive means score below 0.9.

Assay [1] concerns the target Bile acid receptor (Homo sapiens) (UniProt Q96RI1). Put plainly: ATG_IR1_CIS: Attagene CIS-FACTORIAL HepG2 Assay for human Nuclear Receptor Subfamily 1 Group H Member 4 (NR1H4), IR1 submotif (AID 2282946). To be noted: IR1 reporter transcription, actives raise or lower the signal. In a few lines:
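Readout: reporter transcript levels by RT-PCR with fluorescent capillary electrophoresis, from HepG2 cells transiently transfected with multiplexed cis-regulated reporters and dosed 24 h. Gain- or loss-of-signal fitted versus DMSO negative control.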

Assay [2] in a line: ATG_ISRE_CIS: Attagene CIS-FACTORIAL HepG2 Assay for human Interferon Regulatory Factor 1 (IRF1) binding to an Interferon-Stimulated Response Element (ISRE) (AID 2282948). The following applies: HepG2 ISRE cis-reporter (Attagene), mRNA transcription readout; actives raise or lower the signal. The procedure, abridged:
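Signal reflects induction or loss of ISRE-linked reporter mRNA in transiently transfected HepG2 cells after a 24 h treatment, detected by fluorescent RT-PCR fragments on capillary electrophoresis and normalised to DMSO.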

Assay [3] in a line: ATG_M_06_CIS: Attagene CIS-FACTORIAL HepG2 Assay for M06 Transcription Factor (Internal Marker) (AID 2282950). To be noted: HepG2 Attagene CIS-FACTORIAL M06 internal marker reporter; actives raise or lower the signal. In a few lines: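 Cells (HepG2, transiently carrying cis-driven reporter units) receive chemical for 24 h before RNA isolation. Reporter cDNA is PCR-amplified, FAM-labelled by primer extension, HpaI-digested and sized on a capillary analyser.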

Assay [4] addresses Hypoxia-inducible factor 1-alpha (Homo sapiens) (UniProt Q16665). In words: ATG_HIF1a_CIS: Attagene CIS-FACTORIAL HepG2 Assay for human Hypoxia Inducible Factor 1 (HIF1A) (AID 2282951). To be noted: HepG2 Attagene cis-factorial HIF1a reporter transcription; actives raise or lower the signal. The procedure, abridged: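 Endogenous-TF cis reporter readout, human HepG2 cells, 24 h incubation; mRNA detected via RT-PCR and capillary electrophoresis fluorescence; DMSO-normalised bidirectional fitting.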

For assay [5], the target named is Hepatocyte nuclear factor 6 (Homo sapiens) (UniProt Q9UBC0). Put plainly: ATG_HNF6_CIS: Attagene CIS-FACTORIAL HepG2 Assay for human Hepatocyte Nuclear Factor 6 (HNF6) (AID 2282952). The following applies: HepG2 Attagene cis-factorial HNF6 reporter transcription; actives raise or lower the signal. In a few lines:
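Endogenous factor activity read in transiently transfected HepG2 via promoter-regulated reporter transcripts. RNA harvested 24 h post-dosing, reverse-transcribed, PCR-amplified, FAM-labelled, HpaI-digested and resolved by capillary electrophoresis; fitted in both directions against DMSO.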

The target of assay [6] is Heat shock factor protein 1 (Homo sapiens) (UniProt Q00613). In words: ATG_HSE_CIS: Attagene CIS-FACTORIAL HepG2 Assay for human Heat Shock Transcription Factor 1 (HSE) (AID 2282953). The following applies: HepG2 HSE cis-reporter, Attagene RNA transcription; actives raise or lower the signal. The procedure, abridged: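 Liver-derived HepG2 cells carry transiently introduced multiple reporter units governed by cis promoters. Reporter RNA measured 24 h post-dose through reverse transcription, PCR amplification, fluorescent labelling and capillary electrophoresis, normalised to DMSO.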
Chain of Heat shock factor protein 1 (Homo sapiens) (Q00613 whole entry, looked up): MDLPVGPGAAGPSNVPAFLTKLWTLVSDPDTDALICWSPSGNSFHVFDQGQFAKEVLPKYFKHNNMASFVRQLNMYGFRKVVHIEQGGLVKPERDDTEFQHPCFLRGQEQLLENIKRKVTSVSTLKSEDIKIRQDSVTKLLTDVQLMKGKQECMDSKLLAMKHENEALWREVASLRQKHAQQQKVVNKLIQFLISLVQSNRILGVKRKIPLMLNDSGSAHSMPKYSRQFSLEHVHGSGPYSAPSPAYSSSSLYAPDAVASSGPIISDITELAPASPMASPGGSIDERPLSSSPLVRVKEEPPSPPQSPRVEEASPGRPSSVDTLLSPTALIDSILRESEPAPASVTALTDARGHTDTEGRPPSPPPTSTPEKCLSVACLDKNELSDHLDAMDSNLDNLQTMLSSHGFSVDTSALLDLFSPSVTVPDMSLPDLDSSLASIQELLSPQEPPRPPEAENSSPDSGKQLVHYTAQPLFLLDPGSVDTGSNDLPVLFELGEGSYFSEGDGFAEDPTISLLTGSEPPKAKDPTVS

A short description of assay [7]: ATG_MRE_CIS: Attagene CIS-FACTORIAL HepG2 Assay for human Metal Responsive Element (MRE) (AID 2282954). The following applies: HepG2 MRE cis-reporter transcription, Attagene multiplex; actives raise or lower the signal. The procedure, abridged:
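Cells were transfected with cis-promoter reporter transcription units, then dosed for 24 h. RNA was reverse-transcribed, amplified, fluorescently labelled and resolved by capillary electrophoresis, and activity was fitted in both directions relative to DMSO.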

The target of assay [8] is Paired box protein Pax-6 (Homo sapiens) (UniProt P26367). In words: ATG_Pax6_CIS: Attagene CIS-FACTORIAL HepG2 Assay for human Paired Box 6 (PAX6) (AID 2282956). The following applies: HepG2 CIS-FACTORIAL PAX6 reporter transcription, RNA readout; actives raise or lower the signal. In a few lines: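 Values derive from bidirectional curve fitting of reporter mRNA signal relative to DMSO. HepG2 cells bearing transfected cis-regulated MRTUs were exposed for 24 h; transcripts were read by RT-PCR and capillary electrophoresis.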
Chain of Paired box protein Pax-6 (Homo sapiens) (P26367 whole entry, looked up): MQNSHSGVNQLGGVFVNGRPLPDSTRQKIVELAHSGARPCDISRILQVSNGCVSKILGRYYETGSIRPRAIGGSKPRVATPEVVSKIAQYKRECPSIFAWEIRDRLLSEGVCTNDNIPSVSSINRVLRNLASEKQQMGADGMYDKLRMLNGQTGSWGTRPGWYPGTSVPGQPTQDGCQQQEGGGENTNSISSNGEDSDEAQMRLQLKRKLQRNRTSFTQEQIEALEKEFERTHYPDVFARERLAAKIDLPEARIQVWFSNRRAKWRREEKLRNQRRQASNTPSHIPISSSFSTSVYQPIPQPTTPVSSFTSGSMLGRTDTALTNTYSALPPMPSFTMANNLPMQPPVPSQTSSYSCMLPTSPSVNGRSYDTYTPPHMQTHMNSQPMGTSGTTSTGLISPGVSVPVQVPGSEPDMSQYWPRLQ

A short description of assay [9]: ATG_PXRE_CIS: Attagene CIS-FACTORIAL HepG2 Assay for human Pregnane X Receptor Element (PXRE) (AID 2282957). The following applies: HepG2 Attagene CIS-FACTORIAL PXRE reporter, mRNA; actives raise or lower the signal. The procedure, abridged: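 Reporter transcripts under endogenous PXR-responsive cis-regulation quantified from total RNA of transfected HepG2 cells 24 h post-dosing, via RT-PCR with fluorescent primer extension and capillary electrophoresis. Gain or loss of signal fitted against DMSO baseline.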

Assay [10] in a line: ATG_PPRE_CIS: Attagene CIS-FACTORIAL HepG2 Assay for human Peroxisome Proliferator-activated Response Element (PPRE) (AID 2282958). The following applies: HepG2 PPRE cis-element reporter, Attagene transcription factor profiling; actives raise or lower the signal. In a few lines:
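After human HepG2 hepatoma cells were transiently transfected with cis-promoter reporter constructs, they were exposed to test chemicals for 24 hours. Reporter RNA was then reverse-transcribed, PCR-amplified, FAM-labeled, HpaI-digested and quantified by capillary electrophoresis.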

Assay [11] can be described thus: ATG_RORE_CIS: Attagene CIS-FACTORIAL HepG2 Assay for human RAR-related Orphan Receptor Element (RORE) (AID 2282959). To be noted: HepG2 Attagene cis-factorial RORE reporter, mRNA; actives raise or lower the signal. The procedure, abridged:
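Measured here: transcript induction of a cis-regulated reporter in HepG2 cells transiently transfected via FuGene 6. After 24 h, RNA was processed by RT-PCR and fluorescent capillary electrophoresis; DMSO defined baseline activity.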

Assay [12] is described as follows: ATG_Sox_CIS: Attagene CIS-FACTORIAL HepG2 Assay for human SRY-box transcription factor (SOX) (AID 2282960). To be noted: HepG2 Attagene cis-factorial SOX reporter, mRNA; actives raise or lower the signal. In a few lines:
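Using transiently transfected HepG2 cells, reporter transcription driven by cis elements was assessed 24 h after dosing. Signal was fluorescence of capillary-separated RT-PCR products, with DMSO defining baseline activity.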

The target of assay [13] is Transcription factor Sp1 (Homo sapiens) (UniProt P08047). In words: ATG_Sp1_CIS: Attagene CIS-FACTORIAL HepG2 Assay for human Specificity Protein 1 (Sp1) (AID 2282961). The following applies: HepG2 Sp1 cis-reporter transcription, actives raise or lower the signal. In a few lines:
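After transient transfection of HepG2 cells with cis-promoter reporter units and 24 h chemical treatment, reporter transcripts were quantified by RT-PCR and capillary electrophoresis fluorescence. Gain- and loss-of-signal fitted against DMSO.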

The nature of assay [14]: ATG_SREBP_CIS: Attagene CIS-FACTORIAL HepG2 Assay for human Sterol Regulatory Element Binding (SREBP) (AID 2282962). To be noted: HepG2 Attagene cis-factorial SREBP reporter, mRNA; actives raise or lower the signal. The procedure, abridged: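 Values derive from bidirectional curve fitting with DMSO as baseline. The underlying measurement is reporter mRNA from cis-element-regulated units in transiently transfected HepG2, quantified by RT-PCR and capillary electrophoresis after 24 h exposure.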

Assay [15] concerns the target Signal transducer and activator of transcription 3 (Homo sapiens) (UniProt P40763). Put plainly: ATG_STAT3_CIS: Attagene CIS-FACTORIAL HepG2 Assay for human Signal Transducer and Activator of Transcription 3 (STAT3) (AID 2282963). To be noted: HepG2, Attagene cis-factorial STAT3 reporter transcription; actives raise or lower the signal. The procedure, abridged:
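HepG2, MRTU-transfected, 24 h dosing. RNA → RT → PCR → FAM label → HpaI → CE. Bidirectional fit vs DMSO.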

The nature of assay [16]: ATG_TA_CIS: Attagene CIS-FACTORIAL HepG2 Assay for human TA Basal Promoter (AID 2282964). The following applies: HepG2 Attagene CIS-factorial TA basal promoter reporter; actives raise or lower the signal. The procedure, abridged: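 Background internal-marker endpoint from a 52-component HepG2 cis-reporter panel. Cells treated 24 h; reporter transcripts quantified via RT-PCR and CE fluorescence against DMSO baseline.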

Assay [17] is described as follows: ATG_TCF_b_cat_CIS: Attagene CIS-FACTORIAL HepG2 Assay for human T-Cell-Factor with beta-catenin (TCF/b-cat) (AID 2282965). To be noted: HepG2 TCF/beta-catenin cis-reporter transcription, actives raise or lower the signal. The procedure, abridged:
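HepG2 cells transiently transfected with multiple cis-promoter-regulated reporter transcription units, so endogenous transcription factor activity is measured. Reporter mRNA read 24 hours after dosing by RT-PCR, fluorescent labelling and capillary electrophoresis; bidirectional fitting against DMSO.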

A short description of assay [18]: ATG_GRE_CIS: Attagene CIS-FACTORIAL HepG2 Assay for human Glucocorticoid Response Elements (GRE) (AID 2282947). The following applies: HepG2 GRE cis-reporter, Attagene multiplex mRNA; actives raise or lower the signal. In a few lines:
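Cells (HepG2) bearing transfected cis-promoter reporter transcription units were treated with chemical for 24 hours. Reporter mRNA was measured via RT-PCR with capillary electrophoresis, and activity was fitted in both directions relative to DMSO.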

Assay [19] can be described thus: ATG_M_32_CIS: Attagene CIS-FACTORIAL HepG2 Assay for M32 Transcription Factor (Internal Marker) (AID 2282949).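 Further: background control marker of the multiplexed CIS panel rather than a real target.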 The following applies: HepG2 Attagene cis-factorial M32 reporter, mRNA; actives raise or lower the signal. The procedure, abridged: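 HepG2 transfectants (cis-regulated reporter transcription units) dosed 24 h. Reporter mRNA by RT-PCR plus CE, analysed as gain or loss relative to DMSO.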

The nature of assay [20]: ATG_PBREM_CIS: Attagene CIS-FACTORIAL HepG2 Assay for human Phenobarbital-responsive Enhancer Module (PBREM) (AID 2282955). To be noted: HepG2 PBREM cis-reporter, Attagene multiplexed transcription; actives raise or lower the signal. The procedure, abridged: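 Readout: reporter mRNA, fluorescent RT-PCR fragments separated by capillary electrophoresis. System: HepG2 transiently transfected with cis-regulated reporter units. Exposure: 24 h. Analysis: bidirectional, DMSO baseline.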

Chain of Transcription factor Sp1 (Homo sapiens) (P08047 whole entry, looked up): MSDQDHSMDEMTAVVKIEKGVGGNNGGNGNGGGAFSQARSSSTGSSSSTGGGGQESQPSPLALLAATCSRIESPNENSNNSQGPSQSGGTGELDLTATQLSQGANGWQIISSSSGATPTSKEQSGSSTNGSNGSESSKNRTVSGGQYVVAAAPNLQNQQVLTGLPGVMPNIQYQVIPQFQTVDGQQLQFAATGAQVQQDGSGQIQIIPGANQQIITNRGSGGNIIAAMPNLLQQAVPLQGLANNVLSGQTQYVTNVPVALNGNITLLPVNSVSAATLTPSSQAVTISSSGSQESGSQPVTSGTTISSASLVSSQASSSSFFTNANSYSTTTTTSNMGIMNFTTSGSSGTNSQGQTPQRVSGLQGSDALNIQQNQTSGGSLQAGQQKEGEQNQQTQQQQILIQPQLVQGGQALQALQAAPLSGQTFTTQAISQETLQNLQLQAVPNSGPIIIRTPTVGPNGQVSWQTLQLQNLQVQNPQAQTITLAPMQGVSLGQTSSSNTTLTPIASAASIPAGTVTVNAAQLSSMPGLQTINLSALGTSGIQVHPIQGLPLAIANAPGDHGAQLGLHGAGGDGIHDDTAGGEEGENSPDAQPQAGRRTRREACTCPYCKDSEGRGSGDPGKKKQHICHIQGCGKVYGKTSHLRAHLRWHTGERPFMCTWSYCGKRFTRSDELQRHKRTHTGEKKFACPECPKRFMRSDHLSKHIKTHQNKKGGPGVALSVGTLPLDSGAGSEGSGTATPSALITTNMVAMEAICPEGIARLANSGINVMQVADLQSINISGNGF
Chain of Hepatocyte nuclear factor 6 (Homo sapiens) (Q9UBC0 whole entry, looked up): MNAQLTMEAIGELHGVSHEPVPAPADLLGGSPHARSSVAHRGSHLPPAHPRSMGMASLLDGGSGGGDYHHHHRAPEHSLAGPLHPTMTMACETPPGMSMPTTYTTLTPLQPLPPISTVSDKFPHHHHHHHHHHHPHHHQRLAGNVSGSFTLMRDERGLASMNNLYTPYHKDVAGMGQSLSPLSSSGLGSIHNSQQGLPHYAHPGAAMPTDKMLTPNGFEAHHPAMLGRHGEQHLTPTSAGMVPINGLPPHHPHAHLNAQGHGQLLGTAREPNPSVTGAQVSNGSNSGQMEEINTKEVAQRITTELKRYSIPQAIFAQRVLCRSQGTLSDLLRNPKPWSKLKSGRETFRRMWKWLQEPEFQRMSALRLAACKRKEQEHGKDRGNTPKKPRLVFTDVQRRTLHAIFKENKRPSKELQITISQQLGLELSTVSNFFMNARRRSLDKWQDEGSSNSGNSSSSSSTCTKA
Chain of Signal transducer and activator of transcription 3 (Homo sapiens) (P40763 whole entry, looked up): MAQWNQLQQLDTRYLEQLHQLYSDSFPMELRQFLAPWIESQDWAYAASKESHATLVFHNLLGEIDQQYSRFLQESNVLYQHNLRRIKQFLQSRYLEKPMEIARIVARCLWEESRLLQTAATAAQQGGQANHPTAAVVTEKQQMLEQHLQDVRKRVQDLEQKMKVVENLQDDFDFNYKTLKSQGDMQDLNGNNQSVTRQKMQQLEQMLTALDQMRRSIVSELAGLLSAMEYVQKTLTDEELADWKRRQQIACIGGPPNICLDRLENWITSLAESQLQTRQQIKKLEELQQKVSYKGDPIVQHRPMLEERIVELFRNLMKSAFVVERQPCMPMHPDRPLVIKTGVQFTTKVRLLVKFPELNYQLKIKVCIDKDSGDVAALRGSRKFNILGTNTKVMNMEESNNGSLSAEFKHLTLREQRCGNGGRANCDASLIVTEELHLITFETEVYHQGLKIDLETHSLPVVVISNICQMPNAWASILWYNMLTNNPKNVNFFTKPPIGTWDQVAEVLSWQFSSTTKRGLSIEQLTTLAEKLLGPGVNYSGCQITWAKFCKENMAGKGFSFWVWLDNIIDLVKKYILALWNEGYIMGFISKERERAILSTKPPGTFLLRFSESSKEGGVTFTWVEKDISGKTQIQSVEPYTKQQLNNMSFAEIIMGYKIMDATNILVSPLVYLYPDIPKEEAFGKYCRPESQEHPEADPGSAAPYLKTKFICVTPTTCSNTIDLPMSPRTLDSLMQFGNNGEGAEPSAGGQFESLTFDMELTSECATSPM
Chain of Hypoxia-inducible factor 1-alpha (Homo sapiens) (Q16665 whole entry, looked up): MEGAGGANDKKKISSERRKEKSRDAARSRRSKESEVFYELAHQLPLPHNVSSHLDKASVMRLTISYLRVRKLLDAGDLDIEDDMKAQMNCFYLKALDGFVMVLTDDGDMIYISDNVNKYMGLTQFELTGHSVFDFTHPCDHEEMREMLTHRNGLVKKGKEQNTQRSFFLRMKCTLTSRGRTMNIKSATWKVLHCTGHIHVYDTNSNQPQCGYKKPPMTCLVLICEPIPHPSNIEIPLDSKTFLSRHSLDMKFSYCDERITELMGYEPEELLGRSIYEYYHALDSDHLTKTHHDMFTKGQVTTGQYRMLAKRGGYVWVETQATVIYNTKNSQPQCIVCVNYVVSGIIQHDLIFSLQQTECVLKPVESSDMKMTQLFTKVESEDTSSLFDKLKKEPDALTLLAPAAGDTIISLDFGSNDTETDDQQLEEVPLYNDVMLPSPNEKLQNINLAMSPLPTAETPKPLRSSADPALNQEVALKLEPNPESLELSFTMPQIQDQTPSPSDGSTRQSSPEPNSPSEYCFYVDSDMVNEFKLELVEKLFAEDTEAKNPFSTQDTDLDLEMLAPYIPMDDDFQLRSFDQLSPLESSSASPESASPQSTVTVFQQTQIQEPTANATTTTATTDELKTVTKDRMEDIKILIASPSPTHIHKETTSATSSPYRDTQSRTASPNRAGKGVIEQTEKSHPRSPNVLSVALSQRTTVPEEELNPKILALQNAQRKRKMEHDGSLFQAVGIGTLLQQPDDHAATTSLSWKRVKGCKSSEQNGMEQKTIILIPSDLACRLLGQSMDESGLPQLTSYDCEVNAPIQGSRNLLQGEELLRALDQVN
Chain of Bile acid receptor (Homo sapiens) (Q96RI1 whole entry, looked up): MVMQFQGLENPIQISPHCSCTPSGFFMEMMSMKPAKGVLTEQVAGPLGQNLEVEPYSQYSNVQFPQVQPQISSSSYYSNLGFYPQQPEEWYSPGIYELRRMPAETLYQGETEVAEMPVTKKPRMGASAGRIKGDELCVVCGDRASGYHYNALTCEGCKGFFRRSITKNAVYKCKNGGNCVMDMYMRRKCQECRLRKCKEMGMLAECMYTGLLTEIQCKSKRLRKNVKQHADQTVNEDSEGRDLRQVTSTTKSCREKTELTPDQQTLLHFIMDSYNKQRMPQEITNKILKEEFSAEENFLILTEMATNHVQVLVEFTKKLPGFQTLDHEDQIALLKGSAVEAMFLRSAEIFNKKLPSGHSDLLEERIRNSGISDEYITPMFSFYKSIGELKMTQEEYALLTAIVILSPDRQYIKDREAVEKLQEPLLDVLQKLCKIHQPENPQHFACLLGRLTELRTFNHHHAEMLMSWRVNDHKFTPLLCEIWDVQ

As for `CC(C)CC(C)CC(O)CC(C)C` (centres undefined), the call in [1], in assay [2], in assay [3], in [4], in assay [5] and in [6] was inactive. The outcome in assay [7], in [8], in [9], in assay [10], in assay [11] and in assay [12] was inactive. Further, the call in assay [13], in assay [14], in assay [15], in assay [16] and in assay [17] was inactive.

Take `CC1=NN(c2ccc(S(=O)(=O)O)cc2)C(=O)C1`: the outcome in [18], in [2], in [19], in [3], in assay [4] and in [5] was inactive. Moreover, the molecule was classed as inactive in [6], in assay [7], in assay [20], in assay [8], in assay [9] and in assay [11]. Besides, the result in [12], in [13], in assay [14], in assay [15], in assay [16] and in [17] was inactive.

With `COC(C)(C)CCO`, the call in assay [18], in assay [2], in assay [19], in assay [3], in assay [4] and in [5] was inactive. Also, the call in assay [6], in assay [7], in [20], in [8], in assay [9] and in assay [10] was inactive. Also, the result in assay [11], in assay [12], in [13], in assay [14], in assay [15] and in assay [16] was inactive.

Regarding `C=CC(=C)CCCC(C)(C)OC(C)=O`, the result in [18], in assay [2], in assay [19], in [3], in assay [4] and in assay [5] was inactive. The molecule was called inactive in assay [6], in [7], in [20], in [8], in assay [9] and in assay [10]. The molecule was classed as inactive in assay [11], in assay [12], in [13], in assay [15], in [16] and in [17].

As to `CCC1CCCCC1`, the molecule was called inactive in assay [18], in assay [2], in [19], in assay [3], in assay [4] and in [5]. In addition, the result in assay [6], in assay [7], in assay [20], in assay [8], in assay [9] and in [10] was inactive. Moreover, the molecule was called inactive in assay [11], in assay [12], in assay [13], in assay [14], in assay [15] and in [16]. In assay [17], the call was inactive.

As usually defined, the AC50 is the concentration at which the activity in the assay is half-maximal. With `CC(Oc1cc(Cl)ccc1Cl)C(=O)O` (centres undefined), the call in [18], in assay [2], in assay [19], in assay [3], in assay [4] and in assay [5] was inactive. For the same molecule, the molecule was classed as inactive in assay [7], in [20], in assay [8], in assay [11], in [12] and in [13]. Besides, the outcome in [14], in assay [15], in assay [16] and in assay [17] was inactive. Further, the half-maximal activity concentration (AC50) in assay [9] is 82.1 µM (active); in assay [10], 100 µM (active).

In the case of `C=C(C)[C@H]1CC=C(C)C(=O)C1`, the outcome in assay [18], in assay [2], in assay [19], in assay [3], in assay [4] and in [5] was inactive. Moreover, the molecule was called inactive in assay [7], in [8], in assay [11], in assay [12], in [13] and in assay [14]. The call in assay [15], in assay [16] and in assay [17] was inactive. In addition, the half-maximal activity concentration (AC50) in [9] was 27.9 µM (active).

These data come from PubChem BioAssay (EPA / NIEHS).
